The target of test [1] is Estrogen receptor beta (Homo sapiens) (UniProt Q92731). The experiment in a line: qHTS assay to identify small molecule agonists of the estrogen receptor beta (ER-beta) signaling pathway (AID 1259377; active = well fitted activation curve with a large enough effect in the signal ratio in the repeat runs, not every such curve was filed as active; the % refers to the signal ratio; note: potency is the fitted concentration of half-maximal effect). In a few lines: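 Read-out: beta-lactamase FRET fluorescence. Cell line: ER-beta-UAS-bla HEK293T in 2% charcoal-stripped FBS. Exposure: 16 hr at 37C. Substrate step: 2 h at room temperature.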
For orientation: In qHTS, concentration-response curves come from the screen itself.

Test [2] in a line: qHTS assay to identify small molecule agonists of the androgen receptor (AR) signaling pathway in the presence of an antagonist - cell viability counter screen (AID 1259379). Note: nearly all actives have a fitted effect of over 25% in size. Note: potency is the fitted concentration of half-maximal effect. In a few lines:
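Counter screen for cell viability run in parallel with the AR agonist-mode luciferase assay. MDA-kb2 cells were co-treated with nilutamide (3.0uM final) and compounds, then incubated 16 hr at 37C, and CellTiter-Fluor fluorescence was measured.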

Test [3] in a line: qHTS assay to identify small molecule agonists of the estrogen receptor beta (ER-beta) signaling pathway - cell viability counter screen (AID 1259380). Note: nearly all actives have a fitted effect of over 30% in size. Note: potency is the fitted concentration of half-maximal effect. In outline:
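In this qHTS counter screen, HEK293T cells carrying an ER-beta/UAS beta-lactamase reporter, grown in 2% charcoal-stripped FBS, received compound for 16 hr; ATP-based CellTiter-Glo luminescence was then read after 30 min at room temperature.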

A short description of test [4]: qHTS assay to identify small molecule antagonists of the estrogen receptor beta (ER-beta) signaling pathway - cell viability counter screen (AID 1259382).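 Note: HEK293T cells carrying ER-beta-UAS-bla reporter stimulated with estradiol; series mostly up to about 92 µM; nearly all actives have a fitted effect of over 55% in size.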 In a few lines:
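HEK293T ER-beta-UAS-bla, 2% charcoal-stripped FBS; compounds + 1nM E2 16 hr 37C; CellTiter-Glo luminescence, 30 min RT.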

The target in test [5] is Estrogen receptor (Homo sapiens) (UniProt P03372). The test is described as follows: qHTS assay to identify small molecule agonists of the estrogen receptor alpha (ER-alpha) signaling pathway in the presence of an antagonist (AID 1259383; calls by dose curve; note: top concentration of the series differs between compounds; nearly all actives have a fitted effect of over 15% in size). In a few lines: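 ER-alpha agonism measured under antagonist challenge: 10.0nM ICI-182,780 (final) plus compound, 15 concentrations, 22hr, VM7Luc4E2 ERE-luciferase cells. Read by luminescence.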

Test [6] is described as follows: qHTS assay to identify small molecule agonists of the estrogen receptor alpha (ER-alpha) signaling pathway in the presence of an antagonist - cell viability counter screen (AID 1259386).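 Note: cells exposed to compounds for 22 h at 37 °C before the viability read; nearly all actives have a fitted effect of over 30% in size.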 Note: potency is the fitted concentration of half-maximal effect. In a few lines:
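Steps: 5-day stripped-FBS culture; seed and incubate 24hr; add ICI-182,780 (10.0nM final); pin 15-point compound titration; incubate 22hr at 37C; add CellTiter-Fluor at 21hr; read fluorescence.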

Test [7] addresses Estrogen receptor beta (Homo sapiens) (UniProt Q92731). The experiment in a line: qHTS assay to identify small molecule antagonists of the estrogen receptor beta (ER-beta) signaling pathway (AID 1259378; active = well fitted inhibition curve with a large enough effect in the signal ratio in the repeat runs, not every such curve was filed as active; the % refers to the signal ratio). In outline:
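Antagonist mode: compounds added to beta-lactamase reporter HEK293T ER-beta-UAS cells stimulated with E2 (1nM final), 16 hr at 37C. LiveBLAzer B/G FRET substrate, 2 hours room temperature, fluorescence read-out.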

The nature of test [8]: qHTS assay to identify small molecule agonists or antagonists of the thyroid stimulating hormone receptor (TSHR) signaling pathway - wild type cell line counter screen (AID 1259384; calls by dose curve). In outline: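 Counter screen in untransfected Hek293: compounds (15-point titration, triplicate) plus phosphodiesterase inhibitor Ro20-1724 added after 18 h plating; 30 min RT. Intracellular cAMP via competitive d2/cryptate immunoassay, 1 h incubation.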

In test [9] the target is Thyrotropin receptor (Homo sapiens) (UniProt P16473). The test is described as follows: qHTS assay to identify small molecule antagonists of the thyroid stimulating hormone receptor (TSHR) signaling pathway (AID 1259385; calls by dose curve; note: nearly all actives have a fitted effect of over 20% in size). In outline: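 Antagonist mode: compound-treated TSHR-expressing HEK293 cells were stimulated with 1.5 ng/mL TSH (final) in presence of Ro20-1724 for 30 min at RT. HTRF cAMP detection after 1 h; each compound tested at 15 concentrations, triplicate.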

The target in test [10] is Androgen receptor (Homo sapiens) (UniProt P10275). The test is described as follows: qHTS assay to identify small molecule agonists of the androgen receptor (AR) signaling pathway in the presence of an antagonist (AID 1259381; calls by dose curve; note: nearly all actives have a fitted effect of over 15% in size). In outline: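 AR antagonist background: nilutamide 3.0uM final. Cell line: MDA-kb2, MMTV-driven luciferase, responsive to both AR and GR. Exposure 16hr, 37C, no CO2; ONE-Glo luminescence.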

Results filed as inconclusive are left out. Calls of active or inactive are those of the source. Unless noted, calls come from the whole dose curve; as a rule, active = well fitted curve in the direction sought with a large enough effect in the repeat runs; inconclusive = weak or mixed curves; inactive = no such curve, though single readings can be large; an effect the other way counts as inactive or inconclusive.

Thyrotropin receptor (Homo sapiens), sequence (P16473 whole entry, looked up): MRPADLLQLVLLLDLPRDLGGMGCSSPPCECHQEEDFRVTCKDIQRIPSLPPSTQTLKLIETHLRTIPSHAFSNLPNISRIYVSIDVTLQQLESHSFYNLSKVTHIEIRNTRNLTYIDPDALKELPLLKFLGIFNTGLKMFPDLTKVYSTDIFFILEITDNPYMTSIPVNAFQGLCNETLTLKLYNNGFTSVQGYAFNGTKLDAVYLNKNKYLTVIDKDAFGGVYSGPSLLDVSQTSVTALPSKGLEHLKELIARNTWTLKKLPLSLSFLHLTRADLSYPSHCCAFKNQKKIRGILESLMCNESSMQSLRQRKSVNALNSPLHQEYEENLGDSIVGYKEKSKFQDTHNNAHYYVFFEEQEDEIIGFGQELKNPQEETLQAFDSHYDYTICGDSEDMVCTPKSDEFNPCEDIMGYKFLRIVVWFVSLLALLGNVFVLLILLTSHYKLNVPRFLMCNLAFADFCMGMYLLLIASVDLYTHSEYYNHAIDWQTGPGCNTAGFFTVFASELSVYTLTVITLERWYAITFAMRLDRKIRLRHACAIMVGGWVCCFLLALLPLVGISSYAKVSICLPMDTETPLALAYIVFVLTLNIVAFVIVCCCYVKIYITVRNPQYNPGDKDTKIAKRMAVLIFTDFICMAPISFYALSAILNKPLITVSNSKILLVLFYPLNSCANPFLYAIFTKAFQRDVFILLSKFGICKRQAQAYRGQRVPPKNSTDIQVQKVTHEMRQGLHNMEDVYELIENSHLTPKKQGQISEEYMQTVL
Estrogen receptor beta (Homo sapiens), sequence (Q92731 whole entry, looked up): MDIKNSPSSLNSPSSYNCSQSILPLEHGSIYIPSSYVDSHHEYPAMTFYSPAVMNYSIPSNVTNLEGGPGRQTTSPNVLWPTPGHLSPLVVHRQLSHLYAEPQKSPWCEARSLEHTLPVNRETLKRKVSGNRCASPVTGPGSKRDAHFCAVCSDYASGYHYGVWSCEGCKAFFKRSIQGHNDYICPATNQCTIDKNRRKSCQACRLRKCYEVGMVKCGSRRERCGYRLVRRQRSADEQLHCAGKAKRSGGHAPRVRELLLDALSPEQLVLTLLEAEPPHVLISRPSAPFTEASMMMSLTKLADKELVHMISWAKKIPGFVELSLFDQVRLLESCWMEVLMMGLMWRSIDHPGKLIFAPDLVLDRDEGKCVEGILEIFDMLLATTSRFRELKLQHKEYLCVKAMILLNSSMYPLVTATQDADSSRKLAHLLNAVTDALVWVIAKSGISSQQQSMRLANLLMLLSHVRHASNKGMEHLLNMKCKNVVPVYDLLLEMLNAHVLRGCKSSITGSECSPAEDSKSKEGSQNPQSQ
Estrogen receptor (Homo sapiens), sequence (P03372 whole entry, looked up): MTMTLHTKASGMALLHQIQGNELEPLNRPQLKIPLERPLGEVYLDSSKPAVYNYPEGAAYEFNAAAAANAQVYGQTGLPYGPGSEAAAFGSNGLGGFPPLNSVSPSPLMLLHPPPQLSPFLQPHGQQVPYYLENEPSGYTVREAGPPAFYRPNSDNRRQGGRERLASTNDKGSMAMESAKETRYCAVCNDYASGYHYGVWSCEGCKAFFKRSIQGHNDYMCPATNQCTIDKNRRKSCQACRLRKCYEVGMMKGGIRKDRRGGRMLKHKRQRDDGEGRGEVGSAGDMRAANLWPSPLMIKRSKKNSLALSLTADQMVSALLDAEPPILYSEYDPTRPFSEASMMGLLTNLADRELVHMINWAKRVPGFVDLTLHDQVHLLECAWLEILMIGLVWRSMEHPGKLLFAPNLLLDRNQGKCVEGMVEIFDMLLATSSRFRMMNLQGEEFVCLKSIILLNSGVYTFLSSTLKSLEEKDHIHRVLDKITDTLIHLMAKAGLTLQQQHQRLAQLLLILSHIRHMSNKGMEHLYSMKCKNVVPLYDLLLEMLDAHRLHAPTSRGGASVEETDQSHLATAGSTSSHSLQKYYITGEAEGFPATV
Androgen receptor (Homo sapiens), sequence (P10275 whole entry, looked up): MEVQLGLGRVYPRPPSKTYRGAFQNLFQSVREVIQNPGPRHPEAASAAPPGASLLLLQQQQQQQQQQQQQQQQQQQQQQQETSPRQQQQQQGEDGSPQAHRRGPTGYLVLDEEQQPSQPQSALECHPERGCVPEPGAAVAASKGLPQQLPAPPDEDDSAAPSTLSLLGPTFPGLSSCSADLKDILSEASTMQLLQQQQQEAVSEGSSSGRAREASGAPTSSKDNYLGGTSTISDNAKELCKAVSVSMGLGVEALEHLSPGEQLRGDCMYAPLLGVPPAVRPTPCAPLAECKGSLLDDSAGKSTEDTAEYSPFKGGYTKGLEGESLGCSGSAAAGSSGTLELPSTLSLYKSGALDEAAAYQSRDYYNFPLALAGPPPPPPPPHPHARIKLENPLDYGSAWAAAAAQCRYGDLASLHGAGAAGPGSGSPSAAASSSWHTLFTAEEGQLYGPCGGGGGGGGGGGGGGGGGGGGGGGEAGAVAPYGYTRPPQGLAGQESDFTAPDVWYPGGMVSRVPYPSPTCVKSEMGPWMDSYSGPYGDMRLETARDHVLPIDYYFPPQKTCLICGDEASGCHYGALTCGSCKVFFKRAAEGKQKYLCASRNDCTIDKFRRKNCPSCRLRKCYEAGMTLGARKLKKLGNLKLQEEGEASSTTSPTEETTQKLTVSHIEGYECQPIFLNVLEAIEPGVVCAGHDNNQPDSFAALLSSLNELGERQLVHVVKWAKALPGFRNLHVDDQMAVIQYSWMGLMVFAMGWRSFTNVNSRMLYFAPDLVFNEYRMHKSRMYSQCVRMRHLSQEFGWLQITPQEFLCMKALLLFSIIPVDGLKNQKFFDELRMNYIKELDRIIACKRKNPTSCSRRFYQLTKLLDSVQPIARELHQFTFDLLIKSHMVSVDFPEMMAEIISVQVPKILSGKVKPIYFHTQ

For `CCOC(=O)c1cnc2c(cnn2CC)c1NN=C(C)C`, the Potency result in test [1], in test [2], in test [3] and in test [6] was “inactive” in each case. In addition, the result in test [4] and in test [5] was inactive.
With `CC1=NN(c2cc(S(=O)(=O)O)ccc2Cl)C(=O)C1N=Nc1ccccc1` (stereo not given), the Potency result in test [1] and in test [7] was “inactive” in each case. Also, the Potency in test [2] and in test [6] was 27.3 µM (active) in each case. The result in test [4], in test [8] and in test [9] was inactive.
On to `Cc1nc2ccc(CN(C)c3ccc(C(=O)N[C@@H](CCC(=O)O)C(=O)O)s3)cc2c(=O)[nH]1`, for which the Potency result in [2], in [10] and in test [6] was “inactive” in each case. Besides, the Potency in [3] was 0.15 µM (active). The call in [8] and in test [9] was inactive.
As to `Nc1ccn([C@@H]2O[C@H](CO)[C@@H](O)C2(F)F)c(=O)n1`, the Potency result in test [1], in test [2] and in test [6] was “inactive” in each case. The call in test [4], in [5], in test [8] and in [9] was inactive.
For `O=C1c2ccccc2C(=O)c2cc(O)ccc21`, the figures for the Potency in test [1] and in test [6] were 5.45 µM (active) and 27.3 µM (active), respectively. For the same compound, the outcome in test [4] and in test [8] was inactive.

(Values after PubChem BioAssay (Tox21).)
